Assay outcomes (PubChem)
TDP1 cell noCPT = qHTS for Inhibitors of human tyrosyl-DNA phosphodiesterase 1 (TDP1): qHTS in cells in absence of CPT; 15% of 420,000 active; DT40 Tdp1-/- hTDP1 cells, no CPT, ATP luminescence, 48 h; Potency, µM (doses to about 46.2 µM), for inactives: at the top dose activity change, negative = growth inhibition, usual class: inhibitors; further: on the % scale 0 is the no-effect control and ±100 the full control effect; nearly all actives have a fitted effect of over 55% in size
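DT40 Tdp1-/-;hTDP1 cells, no CPT (DMSO vehicle only), 400 cells/well; compounds pin-transferred; ≥48 hr, 37 °C; CellTiter-Glo 30 min RT dark, luminescence read.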
HepG2 viability = counter-screen for TGF-b inhibitors: cytotoxicity in HepG2 cells | HepG2 CAGA-GFP viability, ATP luminescence, 18 h | Potency, µM (top dose mostly 46.1 µM), without a hit: at the highest dose activity change, negative = cytotoxicity, hits mostly cytotoxic | 0.76% of 410,000 active
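HepG2 CAGA-GFP cells (1000/well, DMEM with 1% FBS) received compound, then TGF-beta at 500 pg/mL final, and were incubated 18 hours at 37 degrees C. Viability was read by CellTiter-Glo luminescence. Media-only wells were set as complete cell-killing and DMSO as no toxicity.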
TDP1 cell CPT = DT40-hTDP1 cell growth loss with CPT. chicken DT40 Tdp1-/-;hTDP1 cells + 20 nM CPT, ATP luminescence, 48 h. Potency, µM (titrated, usually from 46.2 µM), inactives show top-dose activity change, negative = growth inhibition, usual class: inhibitors. 12% of 420,000 active; further: on the % scale 0 is the no-effect control and ±100 the full control effect; nearly all actives have a fitted effect of over 55% in size
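Chicken DT40 Tdp1-/- cells complemented with human TDP1, 400 cells/well, exposed to compounds plus 20 nM camptothecin for at least 48 h at 37 C; viability read as ATP content by CellTiter-Glo luminescence.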
ATXN2 expr inh = reduces ATXN2 reporter expression in HEK-293 cells | HEK-293 ATXN2-luciferase reporter, luminescence, 24 h | Potency, µM (top dose mostly 57 µM), for the others: at the highest dose activity change, negative = inhibition, hits mostly inhibitors | 0.72% of 360,000 active; further: on the % scale 0 is the no-effect control and ±100 the full control effect; nearly all actives have a fitted effect of over 55% in size
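qHTS (up to 57 uM final) was run with 24 h compound exposure of reporter cells at 37 °C. Each well was multiplexed: SteadyGlo luminescence measured ATXN2-luciferase expression after a fluorogenic Gly-Phe-AFC viability readout (25 uM final).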
TGFb SMAD3 inh = blocks TGF-b signaling | Potency, µM (titrated, usually from 46.1 µM), without a hit: top-dose activity, negative = inhibition, usual class: inhibitors | HepG2 CAGA-GFP TGF-b/SMAD3 reporter, GFP fluorescence, 18 h; TGF-beta stimulated, 500 pg/mL final | 1.2% of 410,000 active; further: on the % scale 0 is the no-effect control and ±100 the full control effect; nearly all actives have a fitted effect of over 65% in size
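GFP signal (ex488/em500-530) from TGF-beta-stimulated HEPG2 CAGA-GFP cells, 500 pg/mL final, 18 h at 37 degrees C in DMEM plus 1% FBS, normalized to unstimulated and DMSO-stimulated controls.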
S2 tox = reduces viability in counter-screen for ATXN expression inhibitors; 0.49% of 400,000 active; S2 cells (HEK-293 line with an ATXN2-luciferase reporter) viability, CellTiter-Fluor protease fluorescence, 24 h; AID 651635; Potency, µM (highest dose often 56.7 µM), usual class: cytotoxic; further: nearly all actives have a fitted effect of over 40% in size
* = called active by the depositor. Sampled rows, rich in hits. Any-hit rate of the full collection: about 17%. The call rests on the fitted dose curve; in most records, active means well fitted curve in the direction sought with a large enough effect; inconclusive means small, poorly fitted or top-dose-only effect, or another doubt; inactive means no such curve, though single readings can be large; an effect the other way counts as inactive or inconclusive. Potency means the concentration at half of the fitted maximal effect.

Results for CCc1ccc(N=C2NC(=O)/C(=C/c3cc(OC)c(O)c(OC)c3)S2)cc1 ?
TDP1 cell noCPT: 26µM*; HepG2 viability: -78%; TDP1 cell CPT: inconclusive; TGFb SMAD3 inh: inconclusive; S2 tox: inconclusive

How did Cc1cccc(N2CCN(S(=O)(=O)c3ccc4c(c3)C(C(C)C)C(=O)N4)CC2)c1C (stereo unspecified) do in these assays?
TDP1 cell noCPT: 12µM*; HepG2 viability: -57%; TDP1 cell CPT: 5.2µM*; ATXN2 expr inh: inconclusive; TGFb SMAD3 inh: 16µM*; S2 tox: inactive

What do the screens show for `CCCn1c2c(c(O)c(C(=O)Nc3nccs3)c1=O)CCCC2`?
TDP1 cell noCPT: inconclusive; HepG2 viability: 10%; TDP1 cell CPT: 6%; ATXN2 expr inh: 3%; TGFb SMAD3 inh: 0%; S2 tox: inactive

What do the screens show for `COc1cccc(-n2c(=O)c3sc4ccccc4c3n(CC(=O)Nc3ccccc3C)c2=O)c1`?
TDP1 cell noCPT: -15%; HepG2 viability: -15%; TDP1 cell CPT: 6%; ATXN2 expr inh: 10%; TGFb SMAD3 inh: inconclusive; S2 tox: inconclusive

How did Cc1ccc(NC(=O)C2CCN(S(=O)(=O)c3cccc4nsnc34)CC2)cc1 do in these assays?
TDP1 cell noCPT: inconclusive; HepG2 viability: -6%; TDP1 cell CPT: -13%; ATXN2 expr inh: -16%; TGFb SMAD3 inh: inconclusive; S2 tox: inactive

Results for Cc1cc(Cl)ccc1-c1nc(NCc2ccccc2)nc2ccsc12 ?
TDP1 cell noCPT: inconclusive; HepG2 viability: -13%; TDP1 cell CPT: inconclusive; ATXN2 expr inh: 1%; TGFb SMAD3 inh: -16%; S2 tox: inactive

How did Cc1ccc(C(=O)CSc2nc(C)cc(C)c2C(=O)Nc2cccc(C)c2)cc1 do in these assays?
TDP1 cell noCPT: inconclusive; HepG2 viability: -10%; TDP1 cell CPT: 21µM*; ATXN2 expr inh: 10%; TGFb SMAD3 inh: 0%; S2 tox: inactive

Results for CC(=O)Nc1ccc(Nc2ncnc3c2c(-c2ccccc2)cn3-c2ccc(C)c(Cl)c2)cc1 ?
TDP1 cell noCPT: 8.2µM*; HepG2 viability: -66%; TDP1 cell CPT: 9.2µM*; TGFb SMAD3 inh: inconclusive

How did CC1(C(=O)Nc2ccccc2)CCN1C(=O)Cc1ccc(-c2ccccc2)cc1 (stereo unspecified) do in these assays?
TDP1 cell noCPT: 18µM*; HepG2 viability: -1%; TDP1 cell CPT: 23µM*; ATXN2 expr inh: -20%; TGFb SMAD3 inh: 1%; S2 tox: inactive

How did NS(=O)(=O)c1ccc(N/N=C/c2cn(-c3ccccc3)nc2-c2cccs2)cc1 do in these assays?
TDP1 cell noCPT: 2.9µM*; HepG2 viability: 11µM*; TDP1 cell CPT: 5.2µM*; ATXN2 expr inh: 1%; TGFb SMAD3 inh: 10µM*; S2 tox: inactive

What do the screens show for `Clc1ccc(C(c2ccccc2)c2c[nH]c3ccccc23)s1` (stereo unspecified)?
HepG2 viability: -109%; ATXN2 expr inh: inconclusive; TGFb SMAD3 inh: inconclusive

How did Cc1ccc2nc(NC(=O)C3CCCN(S(=O)(=O)c4cccc5nsnc45)C3)sc2c1 (stereo unspecified) do in these assays?
TDP1 cell noCPT: 18µM*; HepG2 viability: -9%; TDP1 cell CPT: inconclusive; ATXN2 expr inh: -35%; TGFb SMAD3 inh: -4%; S2 tox: inconclusive

Results for CCOC(=O)c1c(NC(=O)CCCOc2ccc(C(C)(C)C)cc2)sc2c1CCC2 ?
TDP1 cell noCPT: 4%; HepG2 viability: 6%; TDP1 cell CPT: -16%; ATXN2 expr inh: 7%; TGFb SMAD3 inh: 29%; S2 tox: inactive

How did CN1CCN(c2ccc(Cl)cc2NC(=O)c2ccc(S(=O)(=O)N(C)C)cc2)CC1 do in these assays?
TDP1 cell noCPT: inconclusive; HepG2 viability: -13%; TDP1 cell CPT: 18µM*; ATXN2 expr inh: -23%; TGFb SMAD3 inh: -9%; S2 tox: inactive

How did COc1ccc(C)cc1NC(=O)C(=O)NCC(c1cccnc1)N1CCN(c2ccccc2F)CC1 (stereo unspecified) do in these assays?
TDP1 cell noCPT: 18µM*; HepG2 viability: -4%; TDP1 cell CPT: inconclusive; TGFb SMAD3 inh: inconclusive

Results for COc1ccc(Nc2ncnc3sc(-c4ccccc4)cc23)cc1OC ?
TDP1 cell noCPT: inconclusive; HepG2 viability: -29%; TDP1 cell CPT: inconclusive; ATXN2 expr inh: -5%; TGFb SMAD3 inh: 5%; S2 tox: inactive

How did CN(C)c1ccc(N/C=C/C(=O)C(C)(C)C)cc1 do in these assays?
TDP1 cell noCPT: inconclusive; HepG2 viability: -59%; TDP1 cell CPT: 18µM*; ATXN2 expr inh: 56%; TGFb SMAD3 inh: inconclusive; S2 tox: inactive

What do the screens show for `C=CCn1c(SCc2ccc(C(=O)Nc3ccccc3)cc2)nnc1-c1ccccc1`?
TDP1 cell noCPT: inconclusive; HepG2 viability: 1%; TDP1 cell CPT: 18µM*; ATXN2 expr inh: -28%; TGFb SMAD3 inh: -4%; S2 tox: inactive

What do the screens show for `Cn1c(NCc2ccco2)nc2c1c(=O)n(Cc1ccc(Br)cc1)c(=O)n2C`?
TDP1 cell noCPT: inconclusive; HepG2 viability: -35%; TDP1 cell CPT: inconclusive; ATXN2 expr inh: -12%; TGFb SMAD3 inh: -3%; S2 tox: inactive

Results for Cc1cc(C)n(-c2nc3ccccc3nc2Nc2cccc(C(F)(F)F)c2)n1 ?
HepG2 viability: -22%; ATXN2 expr inh: 18%; TGFb SMAD3 inh: -1%; S2 tox: inactive

Results for COc1ccc(C(CNC(=O)c2oc3cc(Br)ccc3c2C)N2CCCCC2)cc1 (stereo unspecified) ?
TDP1 cell noCPT: 23µM*; HepG2 viability: 6%; TDP1 cell CPT: 16µM*; ATXN2 expr inh: 2%; TGFb SMAD3 inh: 3%; S2 tox: inactive

What do the screens show for `c1ccc(CN2C3=NCCN3c3ccccc32)cc1`?
TDP1 cell noCPT: -9%; HepG2 viability: -14%; TDP1 cell CPT: 4%; ATXN2 expr inh: -4%; TGFb SMAD3 inh: -10%; S2 tox: inactive

Results for CC1CC1C(=O)OCC(=O)NNC(=O)c1ccc([N+](=O)[O-])cc1 (stereo unspecified) ?
TDP1 cell noCPT: 9%; HepG2 viability: 1%; TDP1 cell CPT: 11%; ATXN2 expr inh: -3%; TGFb SMAD3 inh: -1%; S2 tox: inactive
